Marburg entry inh = Marburg virus entry inhibition; Marburg virus pseudotyped entry inhibition, cell reporter; Potency, µM (series often up to 37.8 µM), hits mostly inhibitors; 300,000 compounds, 1.8% hits; AID 540276; calls by dose curve; tested in HEK293 cells
HCMV inh = blocks human cytomegalovirus replication; HFF cells, HCMV-luciferase reporter, 72 h; active compounds read low; activity change, negative = inhibition, % at 57.5 µM; 410,000 compounds, 4.5% hits; AID 1259415; in the data active = activity change below about -60%; inconclusive = no clear call, values can overlap the other calls; inactive = above about -39%
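Screen run at 2 compound doses on HFFs infected with reporter HCMV, MOI 1 PFU/cell. Luciferase activity from cell lysates at 72 h post infection gave inhibition relative to buffer-only and Salinomycin wells.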
FMDV antiviral = foot and mouth disease virus antiviral activity. 410,000 compounds, 1.2% hits. FMDV antiviral cell-based qHTS. Potency, µM (titrated, usually from 57.9 µM), actives largely listed as inhibitors. AID 1159524; calls by dose curve; tested in HEK293T cells; note: read-out not given here; nearly all actives have a fitted effect of over 45% in size
LASV entry inh = Lassa virus entry inhibition; AID 540256; Potency, µM (series often up to 37.9 µM), hits mostly inhibitors; Lassa virus pseudotype entry inhibition, cell reporter; 300,000 compounds, 1.2% hits; calls by dose curve; tested in HEK293 cells; note: nearly all actives have a fitted effect of over 50% in size
Hits are given with their value. Most compounds without a hit are left out; they make up all but 6.2% or so of the library.

Screening O=C(c1ccc(Br)o1)N1CCN(c2ccccc2F)CC1 returned Marburg entry inh inactive, HCMV inh inconclusive, FMDV antiviral inactive and LASV entry inh inactive.
Screening COc1cccc(C(C)(O)c2nc(-c3ccc(S(C)(=O)=O)cc3)cs2)c1 (configuration not stated) returned HCMV inh -86 and FMDV antiviral inconclusive.
For O[C@@H]1CO[C@@H](C=Cc2ccccc2)[C@H]1OCc1cccc(Br)c1 the results were Marburg entry inh inactive and LASV entry inh inconclusive.
Cc1cccc(CN2CCc3c(OCC(=O)N4CCCc5ccccc54)cccc3C2=O)c1 was read as Marburg entry inh inconclusive, HCMV inh inactive, FMDV antiviral inconclusive and LASV entry inh 4.47µM.
`COc1cc2c(cc1OC)C(c1ccc(-c3ccc(Cl)c(Cl)c3)o1)=NCC2` gave Marburg entry inh 5.8µM, HCMV inh inactive, FMDV antiviral 18µM and LASV entry inh 5.8µM.
For CSc1ccc(C2=CC(=O)C[C@H](c3ccc4c(c3)OCO4)C2)cc1 the results were HCMV inh -64.3 and FMDV antiviral inactive.
Screening CN1OC(C)(CC(=O)NCCc2ccccc2)N=C1c1ccccc1F (configuration not stated) returned HCMV inh inactive.
CCC(O)CC(C(=O)NNc1ccccc1)C(=O)NNc1ccccc1 (configuration not stated) was read as Marburg entry inh 2.5µM, HCMV inh inactive, FMDV antiviral inactive and LASV entry inh inconclusive.
For Cc1ccc(Nc2nc(N3CCOCC3)c3ccccc3n2)cc1 the results were Marburg entry inh inconclusive, HCMV inh inactive, FMDV antiviral inconclusive and LASV entry inh inconclusive.
`Cc1noc(/C=C/N(C)C)c1S(=O)(=O)N1CCCC(C(=O)NCc2ccccc2Cl)C1` (configuration not stated) gave Marburg entry inh inactive, HCMV inh -98, FMDV antiviral inactive and LASV entry inh inactive.
Cc1ccc(C)c(NC(=O)CN(C)C(=O)c2cccc(S(=O)(=O)N3CCN(Cc4ccccc4)CC3)c2)c1 was read as Marburg entry inh inconclusive, HCMV inh inconclusive, FMDV antiviral 14.1µM and LASV entry inh inconclusive.
For CCCOc1ccc(C(=O)NC(=S)NCc2cccnc2)cc1 the results were Marburg entry inh inactive, HCMV inh -64.7, FMDV antiviral inactive and LASV entry inh inactive.
For COc1ccc(C(=O)NC(=S)Nc2ccc(CN3CCOCC3)cc2)cc1Br the results were HCMV inh -64 and FMDV antiviral inconclusive.
Screening CC(C)(C)CC(=O)Nc1ccccc1N1CCN(c2ccc(F)cc2)CC1 returned Marburg entry inh 7.9µM, HCMV inh inactive, FMDV antiviral inconclusive and LASV entry inh inconclusive.
`CCN1CCCC1CNCc1cc2c(OC)c(OC)c(OC)cc2nc1N(C)C` (configuration not stated) gave FMDV antiviral inactive.
For CCN1C(=O)c2ccc(C(=O)Nc3cccc(C(=O)O)c3)cc2C1=O the results were Marburg entry inh inactive, HCMV inh inactive, FMDV antiviral 14µM and LASV entry inh inactive.
Screening C=CCNc1nc2c(c(=O)n(C)c(=O)n2C)n1Cc1ccc(F)cc1 returned HCMV inh -78.9 and FMDV antiviral inconclusive.
COc1ccccc1NC(=O)c1oc2ccccc2c1NC(=O)c1ccccc1C(F)(F)F was read as Marburg entry inh inconclusive, HCMV inh inactive, FMDV antiviral inactive and LASV entry inh inconclusive.
`CCc1ccc(-c2nc(CSCC(=O)N3CCN(c4ccc(F)cc4)CC3)c(C)o2)cc1` gave Marburg entry inh inactive, HCMV inh -79.5, FMDV antiviral inconclusive and LASV entry inh inactive.
Clc1ccc(-n2nnnc2-c2cnc3ccccc3c2-c2ccccc2)cc1 was read as Marburg entry inh inactive, HCMV inh -72, FMDV antiviral inactive and LASV entry inh inactive.
For CCN1CCN(c2ccc(S(=O)(=O)N3CCCCC3)cc2NC(=O)c2ccc([N+](=O)[O-])o2)CC1 the results were Marburg entry inh inconclusive, HCMV inh inactive, FMDV antiviral inactive and LASV entry inh inconclusive.
O=C(CSc1nnc(Cn2nnc3ccccc32)o1)N(Cc1ccc(Cl)cc1)c1ccccc1 was read as Marburg entry inh 6.3µM, HCMV inh inactive, FMDV antiviral inconclusive and LASV entry inh inconclusive.
Screening CN1CCN(Cc2c(C(=O)N/N=C/c3cccc(Br)c3)nnn2-c2nonc2N)CC1 returned HCMV inh -60.1 and FMDV antiviral inactive.
For C/C(=N\NC(=O)c1c[nH]c2ccccc12)c1ccccn1 the results were Marburg entry inh inconclusive, HCMV inh -82.3, FMDV antiviral inactive and LASV entry inh 2µM.
`CCOC(=O)c1cc2c(=O)n3ccccc3nc2n(CC2CCCO2)c1=NC(=O)c1ccccc1C` (configuration not stated) gave Marburg entry inh inactive, HCMV inh inactive, FMDV antiviral inactive and LASV entry inh inactive.
`Cc1csc(NC(=O)CSc2nnc3ncccn23)n1` gave Marburg entry inh inactive, HCMV inh -86.8, FMDV antiviral inactive and LASV entry inh inactive.
`CCCCC(=O)NC(c1ccccc1)c1ccc2cccnc2c1O` (configuration not stated) gave Marburg entry inh inconclusive, HCMV inh -100, FMDV antiviral inactive and LASV entry inh inconclusive.
For CCN1CCN(c2ncnc3scc(-c4ccc(C)c(C)c4)c23)CC1 the results were Marburg entry inh inconclusive, HCMV inh -67, FMDV antiviral inactive and LASV entry inh inactive.
For CC(C)CNC(=O)C1(C)CCCN1C(=O)c1ccncc1 (configuration not stated) the results were HCMV inh inactive and FMDV antiviral inactive.
Screening COc1ccc(-c2cnc(-c3cccnc3)o2)cc1 returned FMDV antiviral inactive.
CC(=O)NC(c1cc(Cl)c2cccnc2c1O)C(C)C (configuration not stated) was read as HCMV inh -98 and FMDV antiviral inactive.
Screening COc1ccc(CCNC(=O)c2ccc3c(c2)OCCO3)cc1 returned Marburg entry inh inconclusive, HCMV inh inactive, FMDV antiviral inactive and LASV entry inh inconclusive.
Screening CCOc1ccccc1NC(=O)C1CCN(S(=O)(=O)c2cc(Br)cc3c2N(C(C)=O)CC3)CC1 returned Marburg entry inh inactive, HCMV inh inactive, FMDV antiviral inconclusive and LASV entry inh inactive.
For CCN(CC)S(=O)(=O)c1ccc2c(c1)N(CC(=O)Nc1c(C)cc(C)cc1C)C(=O)C1CCCN21 (configuration not stated) the results were HCMV inh inactive, FMDV antiviral inactive and LASV entry inh inactive.
Screening CCC(=O)Nc1ccc2nc(SCCOc3ccccc3)sc2c1 returned Marburg entry inh inconclusive, HCMV inh -63, FMDV antiviral inactive and LASV entry inh inactive.
N#CC1=C(N)Oc2cc(N)ccc2C1c1cccc(Br)c1 (configuration not stated) was read as HCMV inh -74.7 and FMDV antiviral inactive.
Screening CN1NC(=O)c2ccccc2NC1=S returned HCMV inh -60.7.
Screening O=C(/C=C/Nc1ccc(F)cc1)c1cccs1 returned Marburg entry inh 11µM, HCMV inh inactive, FMDV antiviral 13µM and LASV entry inh inconclusive.
`Cc1ccc(-c2nnc(Nc3ccc(F)cc3)c3ccccc23)cc1S(=O)(=O)N1CCN(C)CC1` gave Marburg entry inh inactive, HCMV inh -101.5, FMDV antiviral inactive and LASV entry inh inconclusive.
For COC1CCCCC1C1CCN(C(=O)c2cccs2)CC1 (configuration not stated) the results were Marburg entry inh inactive.
Screening COc1ccccc1NC(=O)CCn1cnc2ccccc2c1=O returned HCMV inh inactive, FMDV antiviral inactive and LASV entry inh inactive.
Screening Cn1cc(-c2ccc3c(c2)N(CC2CCCCC2)C(=O)COC3)cn1 returned HCMV inh inactive.

Assay outcomes from PubChem BioAssay.
